These results are taken from ChEMBL document CHEMBL3433997, “St. Jude Leishmania screening dataset” (2016).

What all share (type): functional
In test [1] the target is Solute carrier family 2, facilitated glucose transporter member 1 (Homo sapiens) (UniProt P11166). Put plainly: ST_JUDE_LEISH: Cytotoxicity at 2uM final concentration against transgenic Leishmania Mexicana promastigotes LmGLUT1 that are glucose transport deficient and complemented with the human glucose transporter GLUT1. Activity is measured by DNA content using SYBR green in vitro.
Sequence of Solute carrier family 2, facilitated glucose transporter member 1 (Homo sapiens) (P11166 whole entry): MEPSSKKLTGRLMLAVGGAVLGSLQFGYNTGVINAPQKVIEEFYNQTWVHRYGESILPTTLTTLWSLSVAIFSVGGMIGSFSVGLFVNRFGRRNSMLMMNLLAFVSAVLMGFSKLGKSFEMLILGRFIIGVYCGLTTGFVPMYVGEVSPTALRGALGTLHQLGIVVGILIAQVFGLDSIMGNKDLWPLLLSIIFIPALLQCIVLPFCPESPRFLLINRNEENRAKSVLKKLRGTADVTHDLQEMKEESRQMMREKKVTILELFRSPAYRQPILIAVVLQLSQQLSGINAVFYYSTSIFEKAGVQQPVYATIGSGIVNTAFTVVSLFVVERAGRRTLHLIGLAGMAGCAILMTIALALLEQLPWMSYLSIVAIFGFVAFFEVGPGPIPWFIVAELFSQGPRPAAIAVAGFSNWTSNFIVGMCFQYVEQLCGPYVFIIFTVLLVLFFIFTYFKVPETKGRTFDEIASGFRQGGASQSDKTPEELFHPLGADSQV

The target of test [2] is Hexose transporter 1 (Plasmodium falciparum) (UniProt O97467). Put plainly: ST_JUDE_LEISH: Cytotoxicity at 2uM final concentration against transgenic Leishmania Mexicana promastigotes LmPfHT that are glucose transport deficient and complemented with the Plasmodium falciparum hexose transporter. Activity is measured by DNA content using SYBR green in vitro.
In test [3] the target is Glucose transporter (Leishmania mexicana) (UniProt O61059). The test can be described thus: ST_JUDE_LEISH: Cytotoxicity at 2uM final concentration against transgenic Leishmania Mexicana promastigotes LmGT2 that are glucose transport deficient and complemented with the L. Mexicana glucose transporter 2. Activity is measured by DNA content using SYBR green in vitro.

In the case of `CC(C)N1CCC(N(Cc2ccc(-c3ccc(C(F)(F)F)cc3)cc2)C(=O)Cn2c(SCc3cccc(F)c3F)nc(=O)c3ccccc32)CC1`, the figures for the inhibition in test [1], in test [2] and in test [3] were 6.03%, 4.99% and 4.15%, respectively.

Regarding `O=C(NCCCCCN1CCC(c2c[nH]c3ccccc23)CC1)c1ccc(-c2ccccc2)nc1`, the inhibition (commonly the relative decrease from the control value, in per cent) in test [1] was 2.41%; in test [2], 2.42%; in test [3], 2.97%.

As for `CC(Oc1ccc(C(=O)c2ccc(F)cc2)cc1)C(=O)N1CCc2ccccc21` (stereo not drawn), the inhibition is -1.44% in test [1], -0.96% in test [2] and 0.7% in test [3].

With `Cc1nc(NC(=N)N)nc2ccc(C(C)(C)C)cc12`, the inhibition amounted to 0.73% in test [1], 0.81% in test [2] and 1.22% in test [3].

Take `CCN(CC)C(C)(C)CN(Cc1ccc(-c2ccc(C(F)(F)F)cc2)cc1)C(=O)Cn1c(CCc2cccc(F)c2F)nc(=O)c2ccccc21`: the inhibition in test [1] stood at 6.6%; in test [2], 5.18%; in test [3], 5.98%.

With `CCC(C)NC(=O)CN1CN(c2ccccc2)C2(CCN(C(=O)c3ccc4ccccc4c3)CC2)C1=O` (stereo not drawn), the inhibition in test [1] was 0.98%; in test [2], -0.53%; in test [3] it was -0.96%.

`COc1ccc(O)c(-c2sc(N=C(N)N)nc2-c2ccccc2)c1`: the inhibition in test [1] came to 1.77%; in test [2] it was 2.67%; in test [3], 3.42%.

Take `Cc1c(Br)cc2nc(-c3ccc(C(=O)NC4CCN(Cc5ccccc5)CC4)cc3)[nH]c2c1C`: the inhibition stood at 1.63% in test [1], 1.85% in test [2] and 0.51% in test [3].

Turning to `O=C1C(=Cc2c(O)ccc3ccccc23)SC(=NCc2ccccc2)N1Cc1ccccc1`, the inhibition in test [1] was determined as 3.93%; in test [2], 2.01%; in test [3], 3.38%.

For `CCNc1cc(C)nc(Nc2ccc(NC(=O)c3ccccc3Br)cc2)n1`, the results for the inhibition in test [1], in test [2] and in test [3] were 8.09%, 9.16% and 4.36%, respectively.

With `COc1ccc(-c2nc3cccnc3n2CC(=O)Nc2c(C)cc(C)cc2C)c(OC)c1`, the values for the inhibition in test [1], in test [2] and in test [3] were -0.28%, -1.73% and 1.82%, respectively.

With `Cc1ccc(NC(=O)Nc2ccc(S(=O)(=O)c3ccc(NC(=O)Nc4ccc(C)c(Cl)c4)cc3)cc2)cc1Cl`, the inhibition in test [1] was 0.06%; in test [2], -0.49%; in test [3], 1.78%.

On to `Nc1nc(N)c2c(Oc3cccnc3)cccc2n1`, for which the inhibition in test [1] was 0.1%; in test [2] it was -1.61%; in test [3], -0.57%.

For `CC(C)COc1ccc(Cl)cc1Cc1ccc(-c2nc3ccc(F)cc3[nH]2)o1`, the values for the inhibition in test [1], in test [2] and in test [3] were 1.83%, 0.95% and -0.47%, respectively.

On to `O=C(Nc1ccc(Cl)cc1)c1ccc(CN2CCCN(Cc3cccc(O)c3)CC2)cc1`, for which the inhibition in test [1] worked out at 1.65%; in test [2], 1.35%; in test [3], 2.47%.

With `Nc1c2ccccc2nc2cc(C(F)(F)F)ccc12`, the values for the inhibition in test [1], in test [2] and in test [3] were 2.83%, 5.91% and 1.3%, respectively.

As to `N#Cc1cccc(C(=O)Nc2ccc(-c3nc4ccccc4[nH]3)cc2)c1`, the inhibition in test [1] was 0.28%; in test [2], -0.34%; in test [3], -0.95%.

In the case of `COc1cccc(C(=O)NC(C=Cc2ccccc2)c2cc(Cl)c3cccnc3c2O)c1` (stereo not drawn), the inhibition is 2.89% in test [1], 2.04% in test [2] and 2% in test [3].

`Nc1nccc2ccc(-c3cccc(O)c3)cc12`: the values for the inhibition in test [1], in test [2] and in test [3] were 7.38%, 6.21% and 4.01%, respectively.

Turning to `COc1cc(C)nc2ccc(NC(=O)Nc3cccc4ccccc34)cc12`, the figures for the inhibition in test [1], in test [2] and in test [3] were 3.38%, 5.33% and 3.45%, respectively.

In the case of `O=C(Nc1ccc(-c2nc3ccccc3[nH]2)cc1)c1ccc(Cl)c([N+](=O)[O-])c1`, the inhibition in test [1] is 1.55%; in test [2], 1.9%; in test [3], 1.41%.

`CC(C)(CNC(=O)C1CCN(Cc2ccoc2)CC1)c1nc(-c2ccc(Cl)c(O)c2)c(-c2ccncc2)[nH]1`: the inhibition in test [1] was -1.41%; in test [2], 0.07%; in test [3], -2.68%.

In the case of `CN(C)CCOc1cccc(-c2cnc(N)c(-c3nc4cc(S(C)(=O)=O)ccc4[nH]3)c2)c1`, the values for the inhibition in test [1], in test [2] and in test [3] were 1.53%, 2.26% and 2.58%, respectively.

Turning to `COc1cccc(CCN(Cc2ccccc2-c2ccc(CNC3CC(C)(C)NC(C)(C)C3)cc2)C(=O)NC2CCCCC2)c1`, the inhibition was found to be 0.9% in test [1], 0.87% in test [2] and 2.67% in test [3].

For `CC(C)Nc1nc(NCCc2c[nH]cn2)nc(NCc2cccc3ccccc23)n1`, the figures for the inhibition in test [1], in test [2] and in test [3] were -1.11%, -0.07% and -2.34%, respectively.

With `COc1cc(C(=O)Nc2ccc3nc(N4CCN(C)CC4)cc(C)c3c2)cc(OC)c1OC`, the inhibition was 1.09% in test [1], 0.31% in test [2] and -0.52% in test [3].

In the case of `CC(C)N1CCN(C(=O)c2ccc(CNCCCN3CCN(c4ccccc4C(F)(F)F)CC3)s2)CC1`, the values for the inhibition in test [1], in test [2] and in test [3] were -4.83%, 0.84% and 4.26%, respectively.

For `CC1CCN(Cc2cccc(C(=O)NCc3ccc(F)c(-c4cccc(CN5CCN[C@@H](C)C5)c4)c3)c2)CC1`, the inhibition was determined as 1.17% in test [1], 0.82% in test [2] and 1.82% in test [3].

For `CC(C)(CN1CCCC1)CN(Cc1ccc(-c2ccc(C(F)(F)F)cc2)cc1)C(=O)Cn1c(CCc2cccc(F)c2F)nc(=O)c2ccccc21`, the inhibition in test [1] was 10.3%; in test [2] it was 8.05%; in test [3], 8.96%.

As to `O=C(Nc1ccc(F)cc1)N1CCCN(c2ccnc3cc(Cl)ccc23)CC1`, the inhibition in test [1] was determined as 0.02%; in test [2], 0.34%; in test [3], 1.11%.

Regarding `COc1ccc(-c2nc(NC(=O)CS(=O)(=O)c3ccc(F)cc3)sc2C)cc1`, the inhibition in test [1] was 8.03%; in test [2] it was 4.52%; in test [3], 2.47%.

Take `Cn1c(NC(=O)CCCCCNC(=O)c2ccc(O)c(-c3ccc(Cl)c(Cl)c3)c2)nc2ccccc21`: the inhibition came out at 1.81% in test [1], 1.73% in test [2] and 2% in test [3].

For the compound `CCc1cn(C)c2c(N3CCCC3=O)cc(C(=O)N[C@@H](Cc3ccccc3)[C@H](O)CNC(C)(C)c3cccc(OC)c3)cc12`, the inhibition was 4.6% in test [1], 2.52% in test [2] and 7.65% in test [3].

As to `COc1cc(Cc2cnc(N)nc2N)cc(OCCCC#N)c1OC`, the figures for the inhibition in test [1], in test [2] and in test [3] were 0.61%, -1.21% and -1.3%, respectively.

On to `O=[N+]([O-])c1ccc(N/C(=N\c2ccccc2Br)NC2CCCc3ccccc32)c(O)c1` (stereo not drawn), for which the inhibition in test [1] is 0.73%; in test [2], -1.02%; in test [3], -1.9%.

As for `COc1ccc(Nc2nccc(-c3cccc(NC(=O)c4cc5cc(F)ccc5[nH]4)c3)n2)cc1`, the inhibition in test [1] was 3.61%; in test [2], 0.11%; in test [3] it was -1.2%.
